“And” between values parts separate entries of the source, which are not always exact repeats. Identical values can stand only once. The campaign covered roughly 310,000 compounds. About 1,200 (0.39%) were called active. How the calls were made is not given here. Only a sample is shown. Measured potencies and affinities stand elsewhere.
Target: Large T antigen (Simian virus 40) (UniProt P03070)
Assay: TAg ATPase/helicase activity blockers – biochemical (AID 1903)
Conditions: SV40 large T antigen ATPase/helicase inhibition assay; at 20 µM; active compounds read high

Sequence of Large T antigen (Simian virus 40) (P03070 whole entry, looked up): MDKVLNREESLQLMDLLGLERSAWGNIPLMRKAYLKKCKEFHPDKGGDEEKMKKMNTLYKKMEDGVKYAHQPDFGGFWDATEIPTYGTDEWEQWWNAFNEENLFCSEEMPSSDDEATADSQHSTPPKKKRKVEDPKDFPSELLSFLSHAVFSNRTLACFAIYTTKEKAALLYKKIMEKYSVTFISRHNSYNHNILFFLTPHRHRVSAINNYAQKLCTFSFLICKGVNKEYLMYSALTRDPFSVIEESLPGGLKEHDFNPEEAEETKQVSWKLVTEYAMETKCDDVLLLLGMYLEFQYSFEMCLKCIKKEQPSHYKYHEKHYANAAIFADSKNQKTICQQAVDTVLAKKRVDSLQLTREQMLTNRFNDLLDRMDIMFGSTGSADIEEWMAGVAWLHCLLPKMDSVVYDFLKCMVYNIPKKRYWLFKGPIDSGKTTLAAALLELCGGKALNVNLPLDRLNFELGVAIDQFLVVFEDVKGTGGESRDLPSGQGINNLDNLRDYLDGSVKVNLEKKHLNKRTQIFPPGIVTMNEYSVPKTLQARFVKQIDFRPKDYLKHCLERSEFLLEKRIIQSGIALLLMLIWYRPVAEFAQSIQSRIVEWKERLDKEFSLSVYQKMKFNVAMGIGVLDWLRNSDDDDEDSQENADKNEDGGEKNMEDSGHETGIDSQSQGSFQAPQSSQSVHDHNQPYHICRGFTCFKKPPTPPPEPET

inhibition, inactive:
O=C(COC(=O)c1ccccc1Oc1ccccc1)NC1CCS(=O)(=O)C1 (stereo not drawn) 2.91%, COc1ccc(C2c3sc(=O)[nH]c3SCC2C(N)=O)cc1 (stereo not drawn) 12.6%, CCCCOP(=O)(c1ccc(N(C)C)cc1)C(O)c1ccccc1F (stereo not drawn) 0.81%, O=C(CN(C(=O)CCC(=O)Nc1ccccn1)c1cccc(F)c1)NCc1ccc2c(c1)OCO2 5.37%, CCCNC(=O)N[C@@H](CCSC)C(=O)OC 1.19%, N#C/C(=C\c1ccccc1Cl)C(=O)NC(=O)Oc1ccccc1 23.3%, CCCCCc1nc2c(c(=O)c3ccccc3n2C)c(=O)n1Cc1ccc(OC)cc1 6.54%, c1ccc(-n2cc(CN3CCCC(CN4CCCC4)C3)c(-c3ccc4c(c3)OCO4)n2)cc1 (stereo not drawn) 0.36%, CC(=O)c1cccc(NC(=O)CCNC(=O)c2ccccc2Cl)c1 7.59%, O=C(N/N=C(\c1ccccc1)c1cccnc1)c1ccc(O)cc1 14.2%, O=C(N/N=C(\c1ccccc1)c1cccnc1)c1cccc(F)c1 8.05%, CCOC(=O)C1CCCN(C(=O)c2cn(CC)c3ccc(S(=O)(=O)N(C)C)cc3c2=O)C1 (stereo not drawn) 12.6%, Cc1c(Cl)cccc1NC(=O)Cn1cnc(S(=O)(=O)N2CCCC2)c1 12.7%, CC(NC(=S)Nc1ccc(Cl)cc1)C(c1ccccc1)N1CCOCC1 (stereo not drawn) 8.17%, COc1ccc2sc(C)[n+](C)c2c1 11.2%, CC[n+]1c(C)sc2cc(OC)ccc21 8.13%, Cn1c(SCC(=O)Nc2ccc3c(c2)OCCO3)nnc1-c1cccnc1 -0.17%, COc1ccc(/C=N/N2CCN(c3ccccc3OC)CC2)cc1OC 6.87%, COc1ccccc1N1CCN(/N=C/c2cccc(O)c2)CC1 7.2%, Fc1ccc(C2=Nn3c(nnc3-c3ccco3)SC2)cc1 9.39%, c1ccc(C2=Nn3c(nnc3-c3ccco3)SC2)cc1 10.2%, CN1N=C(C(=O)N2CCCC(C(=O)c3cccc(C(F)(F)F)c3)C2)CCC1=O (stereo not drawn) 2.73%, CCOc1ccccc1/C=N/n1c(COc2ccccc2)n[nH]c1=S 14.8%, O=c1/c(=C/c2ccc(O)c([N+](=O)[O-])c2)sc2nc3ccccc3n12 9.09%, CCN(CC)c1ccc(/C=c2\sc3nc4ccccc4n3c2=O)c(O)c1 11.3%, O=C(O)COCC(=O)Nc1ccc(-n2cnnn2)cc1 3.06%, C/C(=N\NC(=O)Cn1cc([N+](=O)[O-])cn1)c1ccco1 -0.91%, C/C(=N\NC(=O)c1cccc(N/N=C(\C)c2ccc([N+](=O)[O-])cc2)c1)c1ccc([N+](=O)[O-])cc1 7.03%, C/C(=N\NC(=O)c1ccc([N+](=O)[O-])cc1)c1cccc([N+](=O)[O-])c1 6.04%, C/C(=N\NC(=O)Cn1nc(C)c([N+](=O)[O-])c1C)c1ccc(O)cc1 34.5%, CC1(C)C2CCC(C2)C1(C)NC(=O)CNCc1cccs1 (stereo not drawn) 5.5%, Cc1cccc(CS(=O)(=O)Cc2ccc(C(=O)NC(C)c3ccccc3)o2)c1 (stereo not drawn) 2.72%, Cc1onc(-c2ccccc2)c1C(=O)Nc1ccc(S(=O)(=O)N2CCCC2)cc1 4.98%, COc1ccc(C=C(C(C)=O)C(C)=O)cc1OC 16.2%, N#C/C(=C\c1ccc(O)c(Br)c1)C(=O)N1CCCCC1 9.59%, N#C/C(=C\c1cccc(O)c1)C(=O)N1CCCCC1 13.5%, COc1cc(/C=C/C(=O)CC(=O)/C=C/c2ccc(O)c(OC)c2)ccc1O 17.5%, CC(=O)C1C(c2ccncc2)NC(=O)NC1(O)C(F)(F)F (stereo not drawn) 18.7%, Cn1/c(=N/NC(=O)c2ccccc2Br)sc2ccccc21 5.44%, CCOCCn1c(=NC(=O)CSCC(=O)Nc2cc(C)on2)sc2cc(OC)ccc21 -3.67%, Cc1ccc(S(=O)(=O)N(C)CC(=O)N2CCOCC2)cc1 0.93%, CCN(C=NC1=NN(c2cccc(C(F)(F)F)c2)CC1)CC 22.2%, OCCN(C=NC1=NN(c2cccc(C(F)(F)F)c2)CC1)CCO 29.5%, O=C(N/N=C/c1ccc2c(c1)OCO2)c1ccccn1 9.83%, Cc1ccc(S(=O)(=O)c2nc(-c3ccccc3Cl)oc2N(C)C)cc1 -3.31%, O=C(CCc1c[nH]c2ccccc12)OCC(=O)N1CCN(S(=O)(=O)c2ccccc2)CC1 10.9%, COc1cnc(-c2ccccn2)nc1Oc1ccccc1Cl 5.1%, COc1cnc(-c2ccccn2)nc1Oc1ccc(Cl)cc1 11.2%, Cc1c(C(=O)N2CCOCC2)c(S(=O)(=O)Nc2cccc(C#N)c2)c(C)n1C 5.47%, CCOc1cc(CNc2ccc(N3CCCC3)cc2)cc(Cl)c1OC 12.8%, COc1cc(CNc2ccc(N3CCOCC3)cc2)cc(Br)c1OC 29.9%, CCOc1c(Cl)cc(CNc2ccc(N3CCCC3)cc2)cc1OC 21.6%, CCOc1cc(C(=O)Nc2ccc(N3CCN(C(C)=O)CC3)cc2)cc(OCC)c1OCC -4.85%, CCOc1cc(CNc2ccc(N3CCOCC3)cc2)cc(Br)c1OCC 36.3%, COc1cc(CNc2ccc(N3CCN(C(C)=O)CC3)cc2)ccc1OCc1ccc(F)cc1 19.5%, COc1ccc(N(CC(=O)O)S(=O)(=O)c2cccnc2)cc1 9.79%, Cn1cnc(S(=O)(=O)N2CCN(C(c3ccc(F)cc3)c3ccc(F)cc3)CC2)c1 11.7%, COC(=O)c1ccc(C(=O)N2CCCC(Nc3ccc(F)c(F)c3)C2)cc1 (stereo not drawn) 13.5%, COc1cccc(NC(=S)NN=C2CCC(C(C)(C)C)CC2)c1 (stereo not drawn) 4.61%, N#C/C(=C/c1ccc(O)c(O)c1)C(=O)NCc1ccc(Cl)cc1 35%, CCOC(=O)/C(C#N)=C\c1ccc(O)c(OC)c1 36.3%, COc1cc(/C=C(\C#N)C(=O)c2c[nH]c3ccccc23)cc(OC)c1O 24.5%, N#C/C(=C\c1cccc(Cl)c1)C(=O)c1ccccc1 45.6%, O=S(=O)(c1ccc2oc3ccc(S(=O)(=O)N4CCCCC4)cc3c2c1)N1CCCCC1 -0.2%, CC1CCC(NC(=O)CNC(=O)Cc2cccc3ccccc23)CC1 (stereo not drawn) -1.39%, Cc1ccc(NCN2C(=O)C3C4C=CC(C4)C3C2=O)cc1 (stereo not drawn) 5.54%, O=C1C2C3C=CC(C3)C2C(=O)N1CNc1ccc(O)cc1 (stereo not drawn) 37.4%, CCN(CC)C(=O)COc1ccc2c(-c3ccc(OC)cc3)cc(=O)oc2c1 11.6%, Oc1cccc(/C=N/Nc2cc(N3CCOCC3)nc(N3CCOCC3)n2)c1 -5.16%, Oc1ccc(/C=N/Nc2cc(N3CCCC3)nc(N3CCCC3)n2)cc1O 42%, CCOc1cc(/C=C2\SC(=S)N(NS(=O)(=O)c3ccccc3)C2=O)ccc1O 38.4%, COc1cc(/C=C2\SC(=S)N(NC(=O)c3ccncc3)C2=O)ccc1O 31.8%, CCOc1cc(/C=C2\SC(=S)N(NC(=O)c3cccnc3)C2=O)ccc1O 33.1%, COc1cc(/C=C2\SC(=S)N(NS(=O)(=O)c3ccc(C)cc3)C2=O)cc(OC)c1OC 20.8%, COc1cc(/C=C2\SC(=S)N(NS(=O)(=O)c3ccccc3)C2=O)cc(OC)c1OC 11.2%, CCOc1ccc(/C=C2\SC(=S)N(NS(=O)(=O)c3ccc(C)cc3)C2=O)cc1OC 31.2%, CCCCNC(=O)C1CCCN1C(=O)Nc1ccccc1 (stereo not drawn) 4.68%, C=CCOCCN1C(=O)C2C3C=CC(C2C1=O)C1C2C(=O)N(CCOCC=C)C(=O)C2C31 (stereo not drawn) 7.04%, O=C(CSc1ccc(F)cc1)NNC(=O)c1ccccc1Br 7.8%, COc1ccc(CCN=C(N)NS(=O)(=O)c2ccc(C)c(C)c2)cc1 23.6%, CCOc1cc(C(=O)N2CCC3(CC2)NCCc2[nH]cnc23)cc(OCC)c1OCC 8.46%, O=C(OCc1ccc(Br)cc1)c1cnc(Cl)c(Cl)c1 6.01%, COCCNC(=O)c1ccc(C2SCC(=O)N2CCc2ccccc2)cc1 (stereo not drawn) 2.84%, COc1cccc(NC(=O)C2Cc3ccccc3CN2C(=O)c2ccco2)c1 (stereo not drawn) 10.4%, CCOc1ccc(N(CC(=O)NCc2ccccc2)C(=O)Cn2nnc(-c3ccc(C)o3)n2)cc1 3.98%, COc1cc2c(cc1OC)-c1cc3ccc(OC)c(OC)c3c[n+]1CC2 10.3%, COc1ccc2cc3[n+](cc2c1OC)CCc1cc2c(cc1-3)OCO2 13.6% and 21.3%, CCC1(CC)Cc2ccccc2C2=C(C(=O)N3CCCCC3)C(=O)C(=O)N21 3.53%, CSc1ccc(-c2nc(CSCC(=O)NCCCN3CCCC3=O)c(C)o2)cc1 8.19%, FC(F)(F)c1ccccc1Nc1nccs1 3.87%, Cc1nsc(Nc2ccccc2)c1C#N 11.3%, CCOC(=O)CC(NC(=O)CCc1c(C)nc2nc(C)nn2c1C)c1ccc(C)cc1 (stereo not drawn) 1.45%, CC(Oc1ccc2c(c1)oc(=O)c1ccccc12)C(=O)NCCN1CCOCC1 (stereo not drawn) 4.69%

Source: PubChem BioAssay AID1903 (Southern Research Specialized Biocontainment Screening …, 2009)
